From PubChem
SENP8 block-1 – SENP8 (human) protease inhibition; Q96LD8; recombinant SENP8, Nedd8 substrate fluorescence; inhibition, % at 20 µM; 360,000 tested, 0.64% active; AID 602440; in the data active means inhibition mostly above about 40%, no sharp cut-off; inactive means mostly below about 27%
SENP7 inh – blocks the human protease SENP7 | Q9BQF6 | recombinant SENP7, Z-RLRGG-aminoluciferin luminescence, 40 min | inhibition, % at 5 µM | 330,000 tested, 1.5% active;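 active means inhibition above about 50% at the single test dose, limit read from the data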;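 further: plate controls were DMSO with enzyme for no effect and no enzyme buffer wells for full effect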
Target sequence (Q9BQF6 706-1050 limits assumed): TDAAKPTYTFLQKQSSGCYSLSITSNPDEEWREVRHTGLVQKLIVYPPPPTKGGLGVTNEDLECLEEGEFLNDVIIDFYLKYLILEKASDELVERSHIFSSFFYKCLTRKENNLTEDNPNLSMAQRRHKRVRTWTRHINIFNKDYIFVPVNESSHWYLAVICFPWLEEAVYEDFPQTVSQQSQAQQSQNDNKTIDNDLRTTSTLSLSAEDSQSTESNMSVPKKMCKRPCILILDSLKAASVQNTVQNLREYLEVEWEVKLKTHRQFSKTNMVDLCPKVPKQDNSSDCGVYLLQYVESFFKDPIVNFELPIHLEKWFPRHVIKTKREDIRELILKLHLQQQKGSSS
SENP6 inh – SENP6 protease inhibition. Q9GZR1. Recombinant SENP6 catalytic domain, aminoluciferin luminescence. inhibition, % at 10 µM. 330,000 tested, 1.8% active;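 active means inhibition above about 50% at the single tested dose, limit read from the data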;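 further: plate controls were DMSO wells with enzyme for no effect and DMSO wells lacking enzyme for full effect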
SENP8 block-2 – blocks the human protease SENP8 | inhibition, % at 10 µM | purified SENP8, Z-RLRGG-aminoluciferin cleavage, luminescence | 330,000 tested, 1.2% active | Q96LD8 | AID 2540; in the data active means inhibition above about 50%
HSP90 inh – HSP90 refolding inhibition in rabbit reticulocyte lysate. luciferase refolding luminescence, 3 h. inhibition, % at 5.6 µM. 290,000 tested, 0.91% active. AID 1789;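 active means inhibition above the screen-wide mean plus 3 SD, computed separately per campaign, cut at about 16% in these data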;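 further: 0% = DMSO wells and 100% = 60 µM geldanamycin wells; inhibitors lower the luminescence because luciferase stays unfolded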
SENP8 inh conf – confirmation of human SENP8 protease inhibitors; AID 624319; purified SENP8, Nedd8-AMC/pro-Nedd8 cleavage fluorescence, 30 min; inhibition, % at 25 µM; 1,400 tested, 15% active; shares compounds with SENP8 block-1; in the data active means inhibition mostly above about 39%, no sharp cut-off; inactive means mostly below about 34%
* hit, by the source's call; · = not tested or not shown. The list is not random: actives were taken first. Their share in the collection is about 2.7%.

SMILES	SENP8 block-1	SENP7 inh	SENP6 inh	SENP8 block-2	HSP90 inh	SENP8 inh conf
O=C(CCC(=O)N1C[C@H]2C[C@@H](C1)c1cccc(=O)n1C2)NCc1cccc(C(F)(F)F)c1	50*	-5	-3	0	-3	6
O=c1oc2ccccc2c(O)c1[C@H]1c2ccc(O)cc2Oc2c1c(=O)oc1ccccc21	-7	-3	-5	2	2	·
O=[N+]([O-])c1ccc(C(c2ccc([N+](=O)[O-])cc2)c2ccc([N+](=O)[O-])cc2)cc1	10	·	·	·	·	·
O=[N+]([O-])c1cc(F)c(N2CCCC2)cc1Br	13	1	-9	-2	4	·
Nc1ccccc1Cl	4	-7	-21	-6	·	·
O=[N+]([O-])c1ccccc1CN1CC=C(c2ccc(F)cc2)CC1	44*	-6	7	-1	3	12
CN1CCN(Cc2ccc3ccccc3c2)CC1	11	0	2	5	0	·
CNC(=S)N(C)CCc1cc2c(c(OC)c1C=C1C(=O)NC(=O)NC1=O)OCO2	-135	-4	-9	-5	-4	·
COc1cccc2c1cc([N+](=O)[O-])c1c(C(=O)O)cc3c(c12)OCO3	42*	·	·	·	·	21
CN1CCN(c2cc(N3CCCC3)c([N+](=O)[O-])cc2F)CC1	45*	3	-13	-1	0	16
CN1CCN(c2ccc(N)c(N3CCN(C)CC3)c2)CC1	51*	15	-32	-8	1	-7
O=C1NC(=O)C(Nc2ccccc2)C(=O)N1	64*	·	·	·	·	46*
CN1C2CCC1CC(=NO)C2	48*	-1	2	-5	-1	25
CCN1CCN(c2cc(N3CCCC3)c([N+](=O)[O-])cc2F)CC1	42*	-1	-15	-3	0	20
C=CC12CN(C)C3C4COC(CC41)C1(C(=O)Nc4ccccc41)C32 (stereo not given)	41*	·	·	·	·	3
O=C(O)CC1OCC=C2CN3CCC45c6ccccc6NC4C1C2CC35 (stereo not given)	10	7	-10	-6	0	·
O=C(NC1(C(F)(F)F)Oc2ccc(Cl)cc2O1)N1CCC2(CC1)OCCO2 (stereo not given)	40*	7	25	1	-3	17
COc1ccc(-c2cc(=NCCCCCC(=O)O)c3cc(C)ccc3o2)cc1	-468	·	·	·	-2	·
CC/C(=N\NC(=O)c1ccccc1)c1c(O)n(Cc2ccccc2)c(=O)[nH]c1=O	-319	-1	0	-3	4	·
CC1=NN(c2ccccc2)C(=O)C1/C=C1/C(=O)NC(=O)N(c2cc(C)cc(C)c2)C1=O (stereo not given)	28	0	-18	-6	10	·
O=C1NC(=O)C(CCc2ccncc2)(Cc2ccc3c(c2)OCO3)C(=O)N1CCc1ccccc1 (stereo not given)	29*	12	2	1	2	13
CC(=O)c1ccc2c(c1)OCO2	44*	-4	0	-6	-3	0
CCC(CO)NC(=O)C1C=C2c3cccc4[nH]cc(c34)CC2N(C)C1 (stereo not given)	-394	-6	13	4	1	·
O=c1[nH]c(=S)[nH]c(O)c1N=Nc1cc(S(=O)(=O)Nc2ccc(Cl)cc2)ccc1Cl	41*	-2	17	6	·	11
O=c1c2ccccc2nc(/C=C/c2ccccc2O)n1-c1ccccc1O	-147	-2	3	-2	0	·
SMILES	SENP8 block-1	SENP7 inh	SENP6 inh	SENP8 block-2	HSP90 inh	SENP8 inh conf
CCOc1ccc(NC(=O)N2C[C@H]3C[C@@H](C2)c2cccc(=O)n2C3)cc1	42*	-3	0	-1	-3	9
COc1ccc2c(c1)c(CCN)c(C)n2Cc1ccccc1	16	2	-3	-3	6	·
Clc1cc(Cl)c(-c2cc(Cl)c(Cl)cc2Cl)cc1Cl	-1	-9	-19	-17	·	·
c1ccc(CNCCc2c[nH]c3ccccc23)cc1	8	-1	3	10	2	·
O=[N+]([O-])c1ccc(NCc2ccc(Cl)cc2)c2ccncc12	43*	13	26	16	9	37
CCN1CCN(S(=O)(=O)c2ccc(Cl)nc2)CC1	44*	0	19	6	3	12
